“And” between values parts separate entries of the source, which are not always exact repeats. Identical values can stand only once. Records with an inconclusive call do not appear. Entries that show only a call come without a potency. A structure can be active in one record and inactive in another. The source made the active and inactive calls. Unless noted, the call rests on the fitted dose curve; in most records, active means well fitted curve in the direction sought with a large enough effect in the repeat runs; inconclusive means weak or mixed curves; inactive means no such curve, though single readings can be large; an effect the other way counts as inactive or inconclusive.
Assays:
[1] = target: Progesterone receptor (Homo sapiens) (UniProt P06401); experiment: qHTS assay to identify small molecule agonists of the progesterone receptor (PR) signaling pathway (AID 1346784; calls by dose curve; further: nearly all actives have a fitted effect of over 30% in size); details: PR-UAS-bla HEK293T, beta-lactamase FRET ratio, 16 h; series mostly up to 92.4 µM
How it was run: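 Using charcoal-stripped serum (2%) to limit endogenous steroids, PR-UAS-bla HEK 293T cells received compounds for 16 hr at 37C after 6 hr plating; beta-lactamase FRET fluorescence was recorded following 2 hr substrate loading at room temperature.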

[2] = target: Progesterone receptor (Homo sapiens) (UniProt P06401); experiment: qHTS assay to identify small molecule antagonists of the progesterone receptor (PR) signaling pathway (AID 1346795; active means well fitted inhibition curve with a large enough effect in the signal ratio in the repeat runs, not every such curve was filed as active; the % refers to the signal ratio; further: potency means the concentration at half of the fitted maximal effect); details: PR-UAS-bla HEK293T, beta-lactamase FRET ratio, 16 h; series mostly up to 92.4 µM
How it was run: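 Inhibition of R5020-induced (1 nM final) beta-lactamase reporter signal in PR-UAS-bla HEK293T cells was scored by FRET fluorescence after overnight (16 hr) compound treatment.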

[3] = qHTS assay to identify small molecule antagonists of the progesterone receptor (PR) signaling pathway - cell viability counter screen (AID 1346798); details: PR-UAS-bla HEK293T viability, CellTiter-Glo luminescence, 16 h; series mostly up to 92.4 µM; further: nearly all actives have a fitted effect of over 50% in size; further: potency means the concentration at half of the fitted maximal effect
How it was run: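 ATP content as viability readout: CellTiter-Glo luminescence, 30 min room temperature, in PR-UAS-bla HEK293T cells after 16 hr compound/R5020 treatment at 37C and 5% CO2.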

[4] = qHTS assay to identify small molecule agonists of the progesterone receptor (PR) signaling pathway - cell viability counter screen (AID 1346799; calls by dose curve; further: nearly all actives have a fitted effect of over 45% in size); details: PR-UAS-bla HEK293T viability, CellTiter-Glo luminescence, 16 h; series mostly up to 92.4 µM
How it was run: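 Cytotoxicity in PR-bla HEK293T cells: 16 h compound, 37C; CellTiter-Glo added post-FRET read; luminescence after 30 min RT.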

[5] = qHTS assay to identify small molecule antagonists of the TGF-beta/Smad signaling pathway - cell viability counter screen (AID 1346824); details: SBE-bla HEK293T viability, CellTiter-Glo luminescence; series mostly up to 76.8 µM; further: nearly all actives have a fitted effect of over 50% in size
How it was run: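 SBE-bla HEK 293T cells, incubated overnight, then compound plus 0.25 ng/mL TGF-beta1 (stock added) for 5 hr at 37 C. Viability was read in the same wells by CellTiter-Glo luminescence after 30 min at room temperature.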

[6] = qHTS assay to identify small molecule agonists of the TGF-beta/Smad signaling pathway - cell viability counter screen (AID 1346829); details: SBE-bla HEK293T viability, CellTiter-Glo luminescence, 5 h; series mostly up to 76.8 µM; further: nearly all actives have a fitted effect of over 45% in size; further: potency means the concentration at half of the fitted maximal effect
How it was run: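 After overnight seating at 37 C and 5% CO2, reporter cells got compounds for 5 hr and FRET substrate for 2 hr; cell viability then came from CellTiter-Glo luminescence.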

[7] = qHTS assay to identify small molecule agonists of the TGF-beta/Smad signaling pathway (AID 1346859; active means well fitted activation curve with a large enough effect in the signal ratio in the repeat runs, not every such curve was filed as active; the % refers to the signal ratio); details: SBE-bla HEK293T, TGF-beta/Smad beta-lactamase reporter, 5 h; series mostly up to 76.8 µM
How it was run: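 Stable Smad binding element-beta-lactamase HEK 293T cells; 5 hr compound exposure at 37 C under 5% CO2; 2 hr room-temperature substrate step; fluorescence excited at 405 nm, collected at 460 nm and 530 nm.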

[8] = Human pregnane X receptor (PXR) small molecule agonists, qHTS cell viability counter screen (AID 1346977); details: PXR-Luc HepG2 viability, CellTiter-Fluor, 24 h; series mostly up to 92.4 µM; further: nearly all actives have a fitted effect of over 50% in size; further: potency means the concentration at half of the fitted maximal effect
How it was run: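 Readout is CellTiter-Fluor fluorescence from PXR-Luc HepG2 cells. Plated cells rested 5hr, then were treated with compounds for 24hr at 37C and 5% CO2, with reagent present during the last hour.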

[9] = target: Thyrotropin-releasing hormone receptor (Homo sapiens) (UniProt P34981); experiment: qHTS assay to identify small molecule antagonists of the thyrotropin-releasing hormone receptor (TRHR) signaling pathway (AID 1346877; active means well fitted inhibition curve with a large enough effect in the repeat runs, not every such curve was filed as active); details: TRHR-HEK293, TRH-induced calcium fluorescence, antagonist mode; series mostly up to 51.3 µM
How it was run: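 Antagonist mode: after a 5 min room-temperature compound exposure, cells were stimulated with 1 nM (final) TRH. Dye-loaded TRHR-HEK293 cells were used, and calcium-dependent fluorescence was followed for 3 min, with 15-point titrations run in triplicate.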

[10] = target: Thyrotropin-releasing hormone receptor (Homo sapiens) (UniProt P34981); experiment: qHTS assay to identify small molecule agonists of the thyrotropin-releasing hormone receptor (TRHR) signaling pathway (AID 1346891; calls by dose curve;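 further: HEK293 cells expressing TRHR with calcium dye readout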); details: TRHR-HEK293 calcium fluorescence, agonist mode; series mostly up to 57.6 µM
How it was run: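 In 1536-format, 1500 TRHR-Hek293 cells per well grew 18 h, took up calcium dye for 2 h at 37 °C, received compound, and were read kinetically; 15-point titrations, triplicates.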

Chain of Progesterone receptor (Homo sapiens) (P06401 whole entry, looked up): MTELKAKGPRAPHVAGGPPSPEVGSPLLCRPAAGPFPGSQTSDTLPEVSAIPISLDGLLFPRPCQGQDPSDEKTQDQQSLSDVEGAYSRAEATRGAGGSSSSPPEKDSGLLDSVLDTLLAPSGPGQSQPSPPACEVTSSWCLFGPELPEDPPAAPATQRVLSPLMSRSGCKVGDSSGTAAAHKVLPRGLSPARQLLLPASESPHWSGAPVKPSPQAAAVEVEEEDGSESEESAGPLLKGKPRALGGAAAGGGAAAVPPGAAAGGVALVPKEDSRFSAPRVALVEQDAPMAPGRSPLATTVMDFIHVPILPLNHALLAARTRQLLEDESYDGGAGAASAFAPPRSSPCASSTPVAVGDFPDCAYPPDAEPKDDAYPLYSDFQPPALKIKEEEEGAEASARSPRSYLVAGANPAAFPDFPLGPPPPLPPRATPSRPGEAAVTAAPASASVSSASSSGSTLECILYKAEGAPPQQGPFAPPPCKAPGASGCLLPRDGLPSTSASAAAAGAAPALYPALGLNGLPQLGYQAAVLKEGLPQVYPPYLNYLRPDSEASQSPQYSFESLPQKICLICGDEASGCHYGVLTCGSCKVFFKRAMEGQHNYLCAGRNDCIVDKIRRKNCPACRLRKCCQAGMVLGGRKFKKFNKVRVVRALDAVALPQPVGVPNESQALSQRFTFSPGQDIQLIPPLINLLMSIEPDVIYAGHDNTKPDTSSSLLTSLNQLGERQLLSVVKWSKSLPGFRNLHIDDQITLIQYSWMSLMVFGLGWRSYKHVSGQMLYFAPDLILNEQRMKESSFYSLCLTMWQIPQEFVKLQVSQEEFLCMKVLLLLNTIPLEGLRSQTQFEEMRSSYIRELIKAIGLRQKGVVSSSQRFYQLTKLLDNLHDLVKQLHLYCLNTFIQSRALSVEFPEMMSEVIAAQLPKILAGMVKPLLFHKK
Chain of Thyrotropin-releasing hormone receptor (Homo sapiens) (P34981 whole entry, looked up): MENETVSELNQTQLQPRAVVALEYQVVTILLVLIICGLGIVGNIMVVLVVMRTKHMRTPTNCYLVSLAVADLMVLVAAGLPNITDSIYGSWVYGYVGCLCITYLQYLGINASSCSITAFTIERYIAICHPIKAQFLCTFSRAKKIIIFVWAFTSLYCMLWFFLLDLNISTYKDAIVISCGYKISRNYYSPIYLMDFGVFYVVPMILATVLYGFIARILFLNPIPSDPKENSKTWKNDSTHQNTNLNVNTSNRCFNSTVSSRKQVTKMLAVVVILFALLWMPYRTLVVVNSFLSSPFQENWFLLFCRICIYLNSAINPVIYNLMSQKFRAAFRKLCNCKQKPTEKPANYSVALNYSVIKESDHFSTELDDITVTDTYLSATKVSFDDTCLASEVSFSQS

Compound | Potency [1] | Potency [2] | Potency [3] | Potency [4] | Potency [5] | Potency [6] | outcome [7] | Potency [8] | outcome [9] | Potency [10]
CCCCOC(=O)CCCCCCCCC(=O)OCCCC | inactive | inactive | inactive | inactive | inactive | inactive | inactive | inactive | – | –
CC1(C)O[C@@H]2[C@@H](CO[C@@]3(COS(N)(=O)=O)OC(C)(C)O[C@@H]23)O1 | inactive | inactive | inactive | inactive | – | inactive | inactive | – | inactive | inactive
NC(=O)OCC(COC(N)=O)c1ccccc1 | inactive | inactive | inactive | inactive | inactive | inactive | inactive | inactive | inactive | inactive
OCCCc1ccccc1 | inactive | inactive | inactive | – | inactive | inactive | inactive | inactive | inactive | inactive
CCN(CC)CCOC(=O)c1ccc(N)cc1 | inactive | inactive | inactive | inactive | – | inactive | inactive | – | inactive | inactive
COC(=O)c1ccc(C=O)cc1 | inactive | inactive | inactive | – | inactive | inactive | inactive | – | – | –
Cc1ccc(O)c(-n2nc3ccccc3n2)c1 | inactive | 48.6 µM (active) | inactive | – | inactive | inactive | inactive | inactive | – | –
COC(=O)C1CCC(C(=O)OC)CC1 (stereo not drawn) | inactive | inactive | inactive | – | inactive | inactive | inactive | inactive | inactive | inactive
CCOCCO | inactive | inactive | inactive | inactive | inactive | inactive | inactive | inactive | inactive | inactive
CCCCCCCCCCCCCC(=O)OC(C)C | inactive | inactive | inactive | – | inactive | inactive | inactive | inactive | – | –
COc1cc(C=O)ccc1O | inactive | inactive | inactive | inactive | inactive | inactive | inactive | – | inactive | inactive
O=[N+]([O-])c1ccc(O)cc1 | inactive | inactive | – | inactive | inactive | inactive | inactive | 44.7 µM (active) and 48.6 µM (active) | – | –
Nc1ccc(N=Nc2ccccc2)c(N)n1 | inactive | 43.3 µM (active) | inactive | – | – | inactive | inactive | – | inactive | inactive
Cc1cccc(C)c1O | inactive | inactive | – | inactive | – | inactive | inactive | – | inactive | inactive
NC(=O)N1c2ccccc2C=Cc2ccccc21 | inactive | inactive | inactive | – | – | inactive | inactive | inactive | inactive | inactive
CC(C)(C)CC(C)(C)c1ccc(O)c(-n2nc3ccccc3n2)c1 | inactive | inactive | 49.2 µM (active) | – | – | 44.3 µM (active) and inactive | inactive | inactive | inactive | inactive
CO[C@H]1C=CO[C@@]2(C)Oc3c(C)c(O)c4c(O)c(c(/C=N/N5CCN(C)CC5)c(O)c4c3C2=O)NC(=O)/C(C)=C\C=C[C@H](C)[C@H](O)[C@@H](C)[C@@H](O)[C@@H](C)[C@H](OC(C)=O)[C@@H]1C | inactive | inactive | inactive | – | – | inactive | inactive | – | inactive | inactive
C=C(C)C(N)=O | inactive | inactive | – | inactive | – | inactive | inactive | inactive | inactive | inactive
CC1=C(/C=C/C(C)=C/C=C/C(C)=C/C(=O)O)C(C)(C)CCC1 | inactive | inactive | inactive | – | – | inactive | inactive | – | inactive | inactive
CC(=O)OC/C=C(C)/C=C/C=C(C)/C=C/C1=C(C)CCCC1(C)C | inactive | inactive | inactive | – | – | inactive | inactive | inactive | inactive | inactive
O=C(OCc1ccccc1)c1ccccc1 | inactive | inactive | inactive | – | – | inactive | inactive | – | – | –

From PubChem BioAssay (Tox21)
